Measurements reported in PubChem BioAssay (NCI).
About 83,000 compounds went through this panel and 20% of them were active in at least one assay; those are over-represented in the sample as a whole.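 Treatment: one concentration, 48 hours, 96-well format. Scoring: percent growth, with anything below 10 considered active.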 Values without a mark were called inactive. Active and inactive are the calls of the source.

Experiments:
Experiment in all cases: NCI-60 one-dose screen, 48 h (100 = growth as untreated, 0 = no growth, -100 = all killed)
Conditions in all cases: 10 µM unless noted
NCI-H23 lung = system: NCI-H23 lung
NCI-H226 lung = system: NCI-H226 lung
NCI-H322M lung = system: NCI-H322M lung
HOP-62 NSCLC = system: HOP-62 NSCLC
NCI-H460 lung = system: NCI-H460 lung
HOP-92 NSCLC = system: HOP-92 NSCLC
NCI-H522 lung = system: NCI-H522 lung
A549/ATCC NSCLC = system: A549/ATCC NSCLC
786-0 renal = system: 786-0 renal
COLO 205 colon = system: COLO 205 colon

| Structure (SMILES) | growth (NCI-H23 lung) | growth (NCI-H226 lung) | growth (NCI-H322M lung) | growth (HOP-62 NSCLC) | growth (NCI-H460 lung) | growth (HOP-92 NSCLC) | growth (NCI-H522 lung) | growth (A549/ATCC NSCLC) | growth (786-0 renal) | growth (COLO 205 colon) |
| --- | --- | --- | --- | --- | --- | --- | --- | --- | --- | --- |
| CSc1nc(N)c(NS(=O)(=O)c2ccc(C(C)=O)cc2)c(=O)[nH]1 | 95.5% | 103% | 100% | 105% | 103% | 103% | 99.6% | 102% | 78.9% | 98.6% |
| C/C(Cc1ccc(Cl)cc1)=C(\c1ccc(O)cc1)c1ccc(Cl)cc1 | 85.2% | 93.3% | 83.3% | 110% | 91.5% | 83.1% | 84.1% | 94.8% | 89.5% | 109% |
| CCN1CCN(C(=O)[C@]23CCC(C)(C)C[C@@H]2C2=CC[C@@H]4[C@@]5(C)CCC(=O)C(C)(C)[C@@H]5CC[C@@]4(C)[C@]2(C)CC3)CC1 | 64.9% | 71% | 81.2% | 78.8% | 25.5% | 44.9% | 44.7% | 46.1% | 50.5% | 44.2% |
| CCSc1oc(-c2ccccc2)nc1[P+](c1ccccc1)(c1ccccc1)c1ccccc1 | -11.8% (active) | -2.47% (active) | -6.18% (active) | 0.275% (active) | 0.695% (active) | -27.9% (active) | -20.3% (active) | 9.29% (active) | 13.4% | -45.5% (active) |
| COc1ccc(C(C)=O)cc1S(=O)(=O)Nc1c(N)nc(SC)[nH]c1=O | 91.3% | 104% | 96.9% | 110% | 103% | 115% | 98.6% | 99.7% | 102% | 101% |
| CCOC(=O)NC(C)C | 106% | 112% | 107% | 93.4% | 115% | 79.6% | 99.3% | 95.7% | 95.6% | 129% |
| COc1ccc(C(=O)N2c3ccccc3Sc3ccccc32)c(OC)c1 | 38% | 31.3% | 62.2% | 48.4% | 9.97% (active) | 31.3% | -9.67% (active) | 30.6% | 28.6% | -11.4% (active) |
| CNc1nnc2n(-c3ccccc3)c(=O)c3cnn(-c4ccccc4)c3n12 | 95.8% | 93.6% | 100% | 64.7% | 106% | 78.3% | 41.8% | 64.4% | 74.7% | 84.7% |
| O=S(=O)(c1ccccc1)n1cc2c(c1)-c1nc(Nc3ncccn3)sc1CC2 | 61.9% | 25.9% | 63.6% | 22.1% | 68.4% | 22% | 55.3% | 35.2% | 18.3% | 61.9% |
| O=C(Nc1nc(-c2ccc(Cl)cc2)nc2c1sc(=S)n2-c1ccccc1)C(F)(F)F | 49.2% | 23.7% | 49.4% | 9.09% (active) | 13.6% | -4.79% (active) | 25.2% | 19.5% | -72.1% (active) | 21% |
| NS(=O)(=O)c1ccccc1NC(=O)Nc1nc2ccccc2s1 | 90.8% | 91.5% | 98% | 96.1% | 103% | 99.1% | 91.9% | 101% | 98% | 109% |
| CCOC(=O)c1ccc(NC(=O)c2nc(-c3cc(OC)c(OC)c(OC)c3)n(-c3ccc(Cl)cc3)n2)cc1 | 91.3% | 90.9% | 81.1% | 97.6% | 97.1% | 71.8% | 67.2% | 88.9% | 93.5% | 104% |
| N#Cc1nc(-c2ccc(F)cc2)oc1S(=O)(=O)N1CCCCC1 | 65.7% | 79% | 94.3% | 102% | 101% | 78.9% | -14.8% (active) | 103% | 86.4% | -13.2% (active) |
| CC(C)Cn1cnc2c(=O)[nH]c(N)nc21 | 99.3% | 89.8% | 99.9% | 80.8% | 110% | 90.8% | 70.8% | 85.4% | 98.9% | 97.1% |
| COc1ccc(-c2nn(-c3cccc(Cl)c3)cc2-c2cc(-c3ccc(Br)cc3)nc(N)n2)cc1 | 87.3% | 86% | 80.4% | 88% | 93.9% | 91% | 68.3% | 81.2% | 88.1% | 102% |
| COc1ccc(OC)c(/C=N/Nc2ncnc3c2c(C)nn3C)c1 | 106% | 92.6% | 114% | 92% | 106% | 96.2% | 93.8% | 104% | 102% | 102% |
| O=C(CN1C(=O)S/C(=C\c2ccccc2)C1=O)Nc1ncc(Cc2ccccc2Cl)s1 | 102% | 95.7% | 95.9% | 103% | 110% | 108% | 81% | 98.6% | 107% | 113% |
| Cc1nc2sc(C(=O)Nc3ccc(Br)cc3)c(N)c2cc1C(O)c1ccccc1 (stereo not given) | 61.1% | 68% | 90.4% | 67.5% | 69% | 77% | 60.5% | 64.4% | 81% | 64.5% |
| CCC(C)N(CCNc1cc(OC)cc2cccnc12)CC(C)C (stereo not given) | 86.5% | 92.7% | 95.2% | 107% | 98% | 105% | 82.8% | 102% | 117% | 96.6% |
| Cc1cc(N2CCN(CCNc3ccnc4cc(Cl)ccc34)CC2)nc(N2CCOCC2)n1 | 42.8% | 79.5% | 74.9% | 81.4% | 64.6% | 47.7% | 76.5% | 71.4% | 74% | 11.6% |
| Cc1c[n+](Cc2ccc3ccccc3c2)cn1Cc1ccc2ccccc2c1 | 27.7% | 31.8% | 65.7% | 33.2% | 21.9% | -20.9% (active) | -17.9% (active) | 60.5% | 41% | -78.7% (active) |
| O=C(CN1C(=O)S/C(=C\C(Cl)=C\c2ccccc2)C1=O)NCCc1ccc(O)cc1 | 40.2% | 60.1% | 75.2% | 43% | 45.7% | 15.6% | -6.49% (active) | 48.8% | -17.9% (active) | 13.7% |
| Cc1ccc(/C=C2\COc3ccc(O)cc3C2=O)cc1 | 94.7% | 97.3% | 99.6% | 103% | 100% | 97.4% | 4.44% (active) | 89.7% | 86.7% | 94.3% |
| CC(C)=CC(=O)OCC(=O)O[C@@H]1C[C@]2(C(C)C)O[C@@]1(C)[C@@H]1CC[C@@H](C)[C@H]1[C@@H]2OC(=O)/C=C/c1ccccc1 | 76% | 55.5% | 90.7% | 96.7% | 93.5% | 61% | 70.4% | 83.4% | 66% | 106% |
| CCN(CC)CCn1c2ccc(OC)cc2c2sc3cc(OC)ccc3c(=O)c21 | 23.1% | 71.4% | 29.8% | 38.1% | 9.41% (active) | 41.7% | 48.1% | 19.1% | 11.1% | 18.6% |
| c1ccc(-c2oc(-c3ccccc3)c(CN3CCCCC3)c2CN2CCCCC2)cc1 | 26% | 47.5% | 52.9% | 54.2% | 24.8% | 4.02% (active) | 2.64% (active) | 56.2% | 38.7% | 6.83% (active) |
| COc1c(B(O)O)cccc1-c1nc2c(F)cc3[nH]ncc3c2c2c1CCCC2 | -11.1% (active) | 9.55% (active) | 7.84% (active) | 9.83% (active) | 4.81% (active) | 14.4% | 1.23% (active) | 12.2% | 0.342% (active) | -20.2% (active) |
| CC(=O)O[C@H]1CC2CCC3C(CC[C@@]4(C)C3C[C@H]([N+]3(C)CCCCC3)[C@@H]4OC(C)=O)[C@@]2(C)C[C@@H]1N1CCCCC1 (stereo not given in full) | 102% | 106% | 110% | 114% | 111% | 86.5% | 95.8% | 101% | 106% | 104% |
